Many of the other results were omitted from the sample, so hits are more common in it than they were.
IL1B secr inh – qHTS for Inhibitors of Inflammasome Signaling: IL-1-beta AlphaLISA Primary Screen. THP-1 LPS/ATP IL-1B secretion, AlphaLISA, 16 h; hits give low values. activity change, % at 57.5 µM. hit rate 4.7% among 360,000. AID 743279, 2014; in the data active = activity change below about -50%; inconclusive = mostly about -30% to -49%
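THP-1 cells pretreated 1 hr with compounds (up to 57.5 uM final), then stimulated with LPS (250 ng/mL final) plus ATP (1.25 mM final); secreted IL-1B measured by AlphaLISA after 16 hr, decreased signal indicating inhibition.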
DT40 TDP1 CPT – qHTS for Inhibitors of human tyrosyl-DNA phosphodiesterase 1 (TDP1): qHTS in cells in presence of CPT; chicken DT40 Tdp1-/-;hTDP1 cells + 20 nM CPT, ATP luminescence, 48 h; Potency, µM (series often up to 46.2 µM), inactives show at the highest dose activity change, negative = growth inhibition, usual class: inhibitors; hit rate 12% among 420,000; also: potency is read from the fitted curve at half-maximal effect; nearly all actives have a fitted effect of over 55% in size
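Chicken DT40 Tdp1-/- cells stably complemented with human TDP1 were seeded at 400 cells/well in medium containing 20 nM camptothecin, exposed to pin-transferred compounds, and grown at 37 °C for at least 48 hr. Viability was read as ATP luminescence.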
TDP1 cell noCPT – qHTS for Inhibitors of human tyrosyl-DNA phosphodiesterase 1 (TDP1): qHTS in cells in absence of CPT. DT40 Tdp1-/- hTDP1 cells, no CPT, ATP luminescence, 48 h. Potency, µM (series often up to 46.2 µM), for inactives: top-dose activity change, negative = growth inhibition, most hits filed as inhibitors. hit rate 15% among 420,000. AID 686978, 2013; also: potency is read from the fitted curve at half-maximal effect; nearly all actives have a fitted effect of over 55% in size
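Camptothecin absent (DMSO only). Human TDP1-complemented DT40 knockout cells, 400 cells/well, 37 °C for minimum 48 hr; ATP measured via CellTiter-Glo, 30 min dark incubation, luminescence.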
HT1080-NT tox – qHTS for induction of synthetic lethality in tumor cells producing 2HG: qHTS for the HT-1080-NT fibrosarcoma cell line; hit rate 1.6% among 360,000; HT-1080-NT fibrosarcoma viability, CellTiter-Glo ATP luminescence, 48 h; Potency, µM (top dose mostly 46.1 µM), inactives show at the top dose activity, negative = less viability, actives largely listed as cytotoxic;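 also: NT is the 2HG producing partner of a matched IDH1 knockdown line; potency is read from the fitted curve at half-maximal effect; 0% = DMSO-treated cells and -100% = media-only wells without cells; nearly all actives have a fitted effect of over 55% in size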
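Luminescent CellTiter-Glo readout after 48 hours of compound exposure at 37 degrees C defined viability of HT-1080-NT cells. Activity was normalized to DMSO wells and cell-free media wells; concentration-response curves were fitted and assigned curve classes.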
HT1080 IDH1KD tx – qHTS for induction of synthetic lethality in tumor cells producing 2HG: qHTS for the HT-1080-IDH1KD cell line; HT-1080 IDH1 knockdown viability, ATP luminescence, 48 h; Potency, µM (series often up to 46.1 µM), inactives show at the highest dose activity, negative = toxicity, most hits filed as cytotoxic; hit rate 2% among 360,000; AID 686971, 2013;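 also: potency is read from the fitted curve at half-maximal effect; 0% = DMSO wells and -100% = cell-free medium wells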
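After a 2 h attachment period, IDH1KD HT-1080 cells took pin-transferred compound for 48 h at 37 °C; ATP-based luminescence after 10 min room-temperature reagent incubation reported viability.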
ALOX12 inh – Primary qHTS assay for inhibitors of human arachidonate 12S-lipoxygenase (ALOX12): Round 2; Polyunsaturated fatty acid lipoxygenase ALOX12 (Homo sapiens), P18054; purified 12hLO, xylenol orange hydroperoxide absorbance; Potency, µM (titrated, usually from 108 µM), for inactives: at the highest dose activity change, negative = inhibition, actives largely listed as inhibitors; hit rate 1.1% among 580,000; AID 1671190, 2021; also: potency is read from the fitted curve at half-maximal effect
Target sequence (P18054 whole entry, looked up): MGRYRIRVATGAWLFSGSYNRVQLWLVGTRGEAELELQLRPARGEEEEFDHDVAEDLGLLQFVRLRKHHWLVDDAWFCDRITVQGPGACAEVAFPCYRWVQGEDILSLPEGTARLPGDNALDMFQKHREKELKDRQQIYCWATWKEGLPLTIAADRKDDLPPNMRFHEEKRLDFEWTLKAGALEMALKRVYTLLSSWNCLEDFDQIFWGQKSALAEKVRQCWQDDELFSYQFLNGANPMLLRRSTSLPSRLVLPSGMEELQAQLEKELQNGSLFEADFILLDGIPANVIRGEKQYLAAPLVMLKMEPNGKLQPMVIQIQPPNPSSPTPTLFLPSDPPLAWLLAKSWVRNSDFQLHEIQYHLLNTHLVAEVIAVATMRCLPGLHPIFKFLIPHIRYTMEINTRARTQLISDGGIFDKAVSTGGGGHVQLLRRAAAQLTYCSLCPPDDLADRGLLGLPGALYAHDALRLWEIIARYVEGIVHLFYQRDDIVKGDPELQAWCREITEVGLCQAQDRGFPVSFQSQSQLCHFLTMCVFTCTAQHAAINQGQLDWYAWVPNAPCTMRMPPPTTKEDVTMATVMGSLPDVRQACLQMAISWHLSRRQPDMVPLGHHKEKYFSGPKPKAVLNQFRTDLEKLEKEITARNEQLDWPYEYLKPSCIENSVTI
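Purified human 12hLO at 150 nM in 25 mM Hepes, 0.01% Triton X-100, pH 7.0, preincubated 15 min at room temperature with compound. Reaction started with 40 uM arachidonic acid, 30 min at room temperature. Hydroperoxide measured by Fe-xylenol orange, 573/405 nm absorbance ratio.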
Numbers without * were called inactive; [ ] = remark or other dose. Unless noted, calls follow the shape of the dose curve; as a rule, active = well fitted curve in the direction sought with a large enough effect; inconclusive = small, poorly fitted or top-dose-only effect, or another doubt; inactive = no such curve, though single readings can be large; an effect the other way counts as inactive or inconclusive. Unless noted, % is scaled to controls: 0 for no effect and ±100 for the full control effect.

COc1ccc2oc3cc(C)[n+]([O-])c(-c4ccc(Br)cc4)c3c2c1 was read as IL1B secr inh -3, DT40 TDP1 CPT inconclusive, TDP1 cell noCPT 0.0082µM*, HT1080-NT tox -8%, HT1080 IDH1KD tx -5% and ALOX12 inh -26%.
CC(NC(=O)c1sc2ccccc2c1Cl)c1ccncc1 (stereo not drawn) was read as ALOX12 inh -32%.
For CCn1c(C)nc2cc(C(=O)N/N=C/c3cccc(OC)c3O)ccc21 the results were IL1B secr inh 166, DT40 TDP1 CPT inconclusive, TDP1 cell noCPT inconclusive, HT1080-NT tox -28%, HT1080 IDH1KD tx inconclusive and ALOX12 inh inconclusive.
CN1CCC(Cc2ccc(C(=O)NCC3CCCCC3)cc2)CC1 was read as ALOX12 inh 4%.
COc1cc2c(cc1OC)C(c1cccs1)N(C(=O)c1ccncc1)CC2 (stereo not drawn) was read as IL1B secr inh 0, DT40 TDP1 CPT 13µM*, TDP1 cell noCPT inconclusive, HT1080-NT tox inconclusive, HT1080 IDH1KD tx 13µM* and ALOX12 inh 3%.
CCC(C)(C)C1CCC(NC(=O)Cc2cc(OC)c(OC)c(OC)c2)CC1 (stereo not drawn) was read as ALOX12 inh 5%.
For CCN1CCN(c2nc3ccccc3nc2C(C#N)S(=O)(=O)c2ccc(C)c(C)c2)CC1 (stereo not drawn) the results were IL1B secr inh 7, DT40 TDP1 CPT -4%, TDP1 cell noCPT -9%, HT1080-NT tox -4%, HT1080 IDH1KD tx 8% and ALOX12 inh 0%.
O=C1NC[C@H](CCCCN2C[C@H](Cc3ccccc3)N(Cc3ccccc3)C(=O)C2=O)N(CCC2CCCCC2)C1=O was read as IL1B secr inh 23, DT40 TDP1 CPT -6%, TDP1 cell noCPT 18µM*, HT1080-NT tox 21%, HT1080 IDH1KD tx 12% and ALOX12 inh inconclusive.
For Cc1c(C(=O)N2CCC(C)CC2)sc2ncnc(N3CCN(c4ccccc4)CC3)c12 the results were IL1B secr inh -27, DT40 TDP1 CPT -5%, TDP1 cell noCPT -29%, HT1080-NT tox -1%, HT1080 IDH1KD tx -4% and ALOX12 inh 0%.
For CCn1ccc(C(=O)N2[C@@H]3CC[C@H]2CC(NC(=O)c2ccncc2)C3)n1 (stereo partly drawn) the results were ALOX12 inh 63%.
Screening CCOc1ccc(C2=NC(c3cccs3)=Nc3ccc(CC)cc3N2)cc1OCC returned DT40 TDP1 CPT inconclusive, TDP1 cell noCPT 18µM* and ALOX12 inh 7%.
`CC(C)CS(=O)(=O)N[C@@H]1C[C@H](Cn2cc(CN(C)C)nn2)[C@@H](O)[C@H]1O` gave ALOX12 inh -2%[176 µM].
`COC(=O)C1=CN(Cc2ccc(F)cc2)C=C(C(=O)OC)C1c1cc(OC)c(OC)c(OC)c1` gave IL1B secr inh -18, DT40 TDP1 CPT -5%, TDP1 cell noCPT 1%, HT1080-NT tox -21%, HT1080 IDH1KD tx -18% and ALOX12 inh 0%.
`CCOc1ccc(-n2c(N)c(C(=O)NCc3ccco3)c3nc4ccccc4nc32)cc1` gave IL1B secr inh -96*, DT40 TDP1 CPT 21µM*, TDP1 cell noCPT 18µM*, HT1080-NT tox inconclusive and HT1080 IDH1KD tx inconclusive.
O=C(c1cccc(N2CCCC2=O)c1)N1CCCC(O)(CN2CCCC2)C1 (stereo not drawn) was read as ALOX12 inh 73%.
